Assay outcomes as filed in PubChem.
In the library only some 4.6% were active in any assay of this set; here they are far more common.
tim10-1 inh = growth inhibitors of tim10-1 mutant yeast, primary screen, luminescence, uHTS. S. cerevisiae tim10-1 ts strain growth, BacTiter-Glo, 24 h. inhibition, % at 20 µM. 330,000 compounds, 2.2% hits. AID 463190, 2010;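 active = inhibition of at least 40%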;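 note: mutant grown at 25 °C; 0% = DMSO wells with yeast and 100% = wells holding no yeast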
SKKanGAS inh = S. pyogenes SKKanGAS growth inhibitors in kanamycin, primary screen, streptokinase expression inhibitor project, SKKanGAS strain, BacTiter-Glo luminescence. 6 h. inhibition, % at 7.5 µM. AID 1662, 2009. 300,000 compounds, 1.3% hits;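 active = mean replicate score, as percent of positive control median, at least 50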;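 note: strain carries kanamycin resistance gene driven by streptokinase promoter and grows in 40 µg/ml kanamycin; loss of luminescence reflects streptokinase promoter inhibition or plain growth inhibition; 0% = median of DMSO wells and 100% = positive control at its reference dose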
NALP3 yeast inh = NALP3 inflammasome inhibitors in reconstituted yeast, primary screen, luminescence, uHTS. Yeast reconstituted NLRP3/ASC/caspase-1, beta-gal luminescence, 24 h. inhibition, % at 10 µM. 330,000 compounds, 0.39% hits. AID 2825, 2010;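 active = inhibition of 50% or more; inactive = inhibition below 50%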;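 note: plate controls were induced DMSO wells for no effect and uninduced yeast grown without galactose for full effect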
tim23-1 inh = growth inhibitors of tim23-1 mutant yeast, primary screen, luminescence, uHTS; S. cerevisiae tim23-1 growth, BacTiter-Glo luminescence, 24 h; inhibition, % at 20 µM; 330,000 compounds, 1.3% hits; AID 463212, 2010;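 active = growth inhibition of the mutant yeast at or above 50%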;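 note: temperature-sensitive mutant grown at 25 °C; plate controls were DMSO-treated mutant yeast for no effect and medium wells lacking yeast for full effect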
TIM10 inh = growth inhibitors of isogenic TIM10 control yeast, primary screen, counter-screen for tim10-1 yeast inhibitor project, luminescence, uHTS | AID 463195, 2010 | 330,000 compounds, 1.4% hits | inhibition, % at 10 µM | S. cerevisiae TIM10 strain growth, BacTiter-Glo luminescence, 24 h;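 active = inhibition of 40% or more at the single tested concentration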;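 note: wild-type TIM10 isogenic control strain grown at permissive 25 °C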
tim10-1 conf = growth inhibitors of tim10-1 mutant yeast, confirmation, single concentration, luminescence, S. cerevisiae; 7,400 compounds, 56% hits; inhibition, % at 20 µM; S. cerevisiae tim10-1 ts strain growth, BacTiter-Glo, 24 h; shares compounds with tim10-1 inh;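 active = inhibition of yeast growth at or above a set limit in either of two repeat tests at 20 µM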;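 note: tim10-1 mutant grown at permissive 25 °C to find synthetic lethal compounds; 0% = DMSO yeast wells and 100% = medium wells without yeast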
TIM10 conf = growth inhibitors of wild-type TIM10 yeast, confirmation, counter-screen for tim10-1 synthetic lethality project, single concentration, luminescence, S. cerevisiae; 4,600 compounds, 63% hits; AID 463215, 2010; inhibition, % at 10 µM; shares compounds with TIM10 inh; S. cerevisiae tim10 strain growth, BacTiter-Glo luminescence, 24 h;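 active = inhibition of yeast growth at or above a set limit in either of two replicates at 10 µM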;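 note: this counterscreen used the strain with wild-type TIM10; 0% = yeast with DMSO and 100% = medium wells lacking yeast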
tim23-1 confirm = tim23-1 mutant yeast growth inhibitors, confirmation, luminescence, single concentration; shares compounds with tim23-1 inh; S. cerevisiae tim23-1 growth, BacTiter-Glo luminescence, 24 h; inhibition, % at 20 µM; 4,400 compounds, 83% hits; AID 463218, 2010;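 active = inhibition above about 39% in either of two replicate wells at 20 µM, limit read from the data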;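 note: temperature-sensitive tim23-1 mutant grown at 25 °C; 0% = DMSO wells with yeast and 100% = medium wells without yeast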
* = called active by the depositor; ? = inconclusive; / = not tested or not shown.

SMILES	tim10-1 inh	SKKanGAS inh	NALP3 yeast inh	tim23-1 inh	TIM10 inh	tim10-1 conf	TIM10 conf	tim23-1 confirm
CC(C)CC1NC(=O)c2cc(Cl)ccc2-n2c1nc1cc(F)ccc1c2=O (centres undefined)	13	/	3	25	3	/	/	/
COc1cccc(C(=O)Nc2ccc(NC(C)=O)cc2)c1	5	5	-4	1	-18	/	/	/
COc1ccccc1N1CCN(C(=O)c2cc3c(C)nc4ccccc4c3o2)CC1	49*	27	22	54*	18	16	/	33
Cc1ccc(Cl)cc1NC(=S)NCCCSC1CCCCC1	42*	7	12	39	42*	26	13	/
Oc1c(Br)cc(Br)cc1/C=N/n1c(-c2ccccc2)n[nH]c1=S	66*	3	21	80*	39	50*	/	88*
Cc1sc(NC(=O)c2ccccc2)c(C(c2ccc(Cl)cc2)N2CCN(CCO)CC2)c1C (centres undefined)	42*	3	7	52*	30	35*	/	42*
N/C(=N\OC(=O)c1ccc2c(c1)OCO2)c1cccc(Br)c1	68*	-3	15	78*	92*	48*	96*	88*
O=C(Oc1ccc(Br)cc1C(=S)N1CCOCC1)c1ccc([N+](=O)[O-])cc1[N+](=O)[O-]	71*	3	3	67*	68*	77*	78*	84*
c1cnc2ccc3ncccc3c2c1	7	-9	4	-7	-9	/	/	/
COc1cccc(/C=C2\Sc3ccc(C(=O)NCc4cccnc4)cc3N(C)C2=O)c1	-1	38	19	24	7	/	/	/
O=C(OCC(=O)N1CCCC1)c1cc(Cl)ccc1Cl	10	1	7	12	-6	/	/	/
Cc1c(OCC(=O)OC(C)(C)C)ccc2c3c(c(=O)oc12)CCC3	13	7	19	20	20	/	/	/
COc1ccc2cc3cc(C(=O)N4CCN(c5ccccn5)CC4)oc3nc2c1	44*	12	22	54*	55*	27	59*	-2
c1ccc(SCCN2CCN(c3ccccc3)CC2)cc1	2	7	4	18	3	/	/	/
Cc1ccc(NS(=O)(=O)c2ccc(-c3cnc(C4CC4)o3)cc2)c(C)c1	53*	3	1	51*	1	17	/	38
Clc1cccc(Cl)c1/C=C/c1nc2ccccc2[nH]1	45*	2	38	85*	65*	34*	53*	88*
CC1=NNC(=O)C1CC(=O)N/N=C(\C)c1ccco1 (centres undefined)	-7	7	16	-2	18	/	/	/
O=C(NC(=S)Nc1ccccc1N1CCCC1)c1ccccc1Br	41*	81*	18	61*	39	8	/	43*
CC(Oc1ccccc1)C(=O)N=C1SC2CS(=O)(=O)CC2N1CCc1ccccc1 (centres undefined)	14	3	6	20	-3	/	/	/
O=C(COC(=O)C12CC3CC(CC(C3)C1)C2)Nc1ccc(OC(F)F)cc1	44*	6	0	59*	57*	22	46*	62*
CC1CCC(NC(=O)CN2C(=O)C3CC=CCC3C2=O)CC1 (centres undefined)	-2	/	-8	8	-2	/	/	/
CCNC(=S)NNC(=O)c1cc(C)nc2ccccc12	-3	1	4	-2	6	/	/	/
CCOC(=O)c1cnc(-n2nc(C)cc2C)nc1NC	14	?	21	20	-33	/	/	/
Cc1c(Cl)cccc1NC(=O)c1cc(-c2ccccc2O)n[nH]1	8	-3	21	-11	-1	/	/	/
O=C(Nc1ccccc1C(=O)N/N=C/c1ccco1)c1ccc(F)cc1	42*	17	14	60*	31	52*	/	59*
SMILES	tim10-1 inh	SKKanGAS inh	NALP3 yeast inh	tim23-1 inh	TIM10 inh	tim10-1 conf	TIM10 conf	tim23-1 confirm
CCCCOC(=O)n1c(=O)oc2cc(S(=O)(=O)N3CCCCC3)ccc21	40*	-1	17	52*	43*	39*	23	55*
C[C@H](CCC(=O)O)[C@H]1CC[C@H]2[C@@H]3[C@H](O)C[C@@H]4C[C@H](O)CC[C@]4(C)[C@H]3CC[C@]12C	-18	/	23	8	4	/	/	/
COc1c(O)cc2c(c1O)C(=O)CC(c1ccccc1)O2 (centres undefined)	28	-2	19	44	9	/	/	/
COc1cccc(/C=C2\SC(=S)N(CCCC(=O)N3CCCCC3CCO)C2=O)c1 (centres undefined)	50*	-4	10	52*	19	20	/	55*
O=S(=O)(NC12CC3CC(CC(C3)C1)C2)c1ccc(F)cc1	48*	0	32	55*	12	30*	/	49*
O=C(Nc1ncccc1O)c1ccc2c(c1)OCCO2	-19	-2	11	-12	-2	/	/	/
O=C(COc1ccc(Cl)cc1)Nc1ccc2c(c1)C(=O)NC2=O	-5	1	16	-4	12	/	/	/
CCOc1ccc(S(=O)(=O)N2CCC(C(=O)Nc3cc(S(C)(=O)=O)ccc3Cl)CC2)cc1	-7	/	21	-17	0	/	/	/
COc1ccc(-n2c(SCC(=O)Nc3ccc(NC(C)=O)cc3)nc3ccccc3c2=O)cc1	-1	7	-6	6	-12	/	/	/
CCSc1ccccc1C(=O)n1nnc2ccccc21	55*	/	-23	59*	39	49*	/	70*
CCn1c2ccccc2c2cc(/C(C)=N/O)ccc21	61*	-4	14	75*	42*	56*	45*	84*
O=C(Nc1cc(Cl)ccc1-n1cncn1)c1ccc([N+](=O)[O-])o1	72*	?	10	66*	48*	58*	56*	50*
CN1CCN(C2=C(NS(=O)(=O)c3cccs3)C(=O)c3ccccc3C2=O)CC1	28	5	0	6	-5	/	/	/
Cc1noc2ncnc(Sc3ccc(Cl)cc3)c12	51*	-2	37	58*	31	57*	/	49*
CN1CCN(c2ccccc2NC(=O)c2ccc(-c3ccc(Br)cc3)o2)CC1	56*	3	42	50	20	46*	/	39
O=C(N/N=C/c1ccc(O)c(O)c1)NC12CC3CC(CC(C3)C1)C2	20	-3	4	13	-3	/	/	/
O=C(Nc1ccc(F)cc1)c1cc2ccccc2o1	8	-4	24	12	3	/	/	/
